In the library only some 2.8% were active in any assay of this set; here they are far more common.
DRD3 agonist: activates the human D3 dopamine receptor. hit rate 0.58% among 410,000. P35462. max activation, %. D3R DiscoveRx beta-arrestin cells, luminescence, 90 min. AID 652048; in the data active = max activation above about 30%; also: 0% is about no effect
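Agonist mode: compounds and dopamine controls were applied to plated cells for 90 min at 37 degrees C after an overnight attachment at 1500 cells/well. Luminescent read-out followed 30 - 60 minutes at room temperature with DiscoveRx detection reagent.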
Giardia killer: Giardia lamblia killing; Giardia lamblia trophozoite viability; activity change, % at 7.66 µM, hits read low; hit rate 0.15% among 340,000; AID 540267; in the data active = activity change below about -80%; inconclusive = between about -30% and that limit;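 also: parasites exposed to compound for two days anaerobically before the ATP read; % is scaled to controls: 0 for no effect and ±100 for the full control effect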
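Killing of trophozoites was scored by loss of ATP luminescence after a 48 hrs anaerobic exposure to compounds at 37 deg C, using 100 cells per well.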
B2AR arrestin: recruits beta-arrestin to the human beta2-adrenergic receptor; hit rate 0.02% among 330,000; beta-arrestin recruitment to beta2AR, cell-based reporter; Potency, µM (titrated, usually from 46.1 µM), for inactives: at the top dose activation, most hits filed as activators; active = well fitted activation curve with a large enough effect; inconclusive = small, poorly fitted or top-dose-only effect;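 also: potency is read from the fitted curve at half-maximal effect; 0% = DMSO controls and full agonism = EC100 isoproterenol or metaproterenol; nearly all actives have a fitted effect of over 65% in size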
Target sequence (P07550 whole entry, looked up): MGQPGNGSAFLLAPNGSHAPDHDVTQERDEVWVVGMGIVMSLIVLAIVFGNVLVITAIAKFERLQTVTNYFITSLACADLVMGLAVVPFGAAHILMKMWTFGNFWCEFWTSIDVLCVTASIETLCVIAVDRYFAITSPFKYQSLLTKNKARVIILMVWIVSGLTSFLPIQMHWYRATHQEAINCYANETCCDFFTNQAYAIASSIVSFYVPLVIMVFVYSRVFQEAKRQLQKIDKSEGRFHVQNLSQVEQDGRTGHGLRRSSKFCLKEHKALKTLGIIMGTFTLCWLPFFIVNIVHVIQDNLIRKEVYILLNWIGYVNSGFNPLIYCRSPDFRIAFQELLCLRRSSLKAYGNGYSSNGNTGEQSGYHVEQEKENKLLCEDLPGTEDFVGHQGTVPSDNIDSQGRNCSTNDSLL
D3 antag: D3 dopamine receptor (human) antagonism; P35462; D3R cells, DiscoveRx beta-arrestin luminescence, antagonist mode; active compounds read low; max response, negative = inhibition, %; hit rate 2.5% among 360,000; in the data active = max response below about -50%; inconclusive = no clear call, values can overlap the other calls; also: % is scaled to controls: 0 for no effect and ±100 for the full control effect
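Cells plated overnight at 1500 cells/well, then exposed to library compounds with dopamine controls for 90 minutes at 37 degrees C. DiscoveRx reagent added for 30–60 minutes at room temperature; luminescence read, quantitative HTS format.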
The depositor's hits bear a star; ! = a repeat was not active.

How did Cc1ccc2cccc(N=Cc3c(C)[nH]n(-c4ccccc4)c3=O)c2n1 do in these assays?
DRD3 agonist: -28; Giardia killer: 9; B2AR arrestin: 0%; D3 antag: -99*

Results for O=C1NC(=Nc2ccccc2)S/C1=C\c1cccn1-c1ccccc1 ?
DRD3 agonist: -5; Giardia killer: -21; B2AR arrestin: -1%; D3 antag: -70*

Results for CCOC(=O)C1CCCN(CCC(C)c2ccccc2)C1 (stereo unspecified) ?
DRD3 agonist: -28; Giardia killer: -3; B2AR arrestin: 0%; D3 antag: -61*

How did Brc1ccccc1/C=N/Nc1ccc2ccccc2n1 do in these assays?
DRD3 agonist: -3; Giardia killer: 4; B2AR arrestin: 0%; D3 antag: inconclusive

How did CO/N=C(\C(=O)N[C@@H]1C(=O)N2C(C(=O)O)=C(CSc3nnnn3C)CS[C@H]12)c1csc(N)n1 do in these assays?
DRD3 agonist: 6

What do the screens show for `O=C(NNc1ccccn1)C(c1ccccc1)c1ccccc1`?
DRD3 agonist: 6; Giardia killer: 17; B2AR arrestin: 0%; D3 antag: 17

How did COc1ccc(C2/C=C\CN(S(=O)(=O)CC34CCC(CC3=O)C4(C)C)CC(=O)N2Cc2ccc(F)cc2)cc1 (stereo unspecified) do in these assays?
Giardia killer: 16

How did CCOC(=O)Cn1c(=O)n(-c2ccccc2OC)c2nc(-c3ccccc3C)nc(C(N)=O)c21 do in these assays?
DRD3 agonist: 6

What do the screens show for `C=CCNCCOc1ccc(C)cc1[N+](=O)[O-]`?
DRD3 agonist: -13; Giardia killer: -10; B2AR arrestin: 0%; D3 antag: -72*

Results for C=CCOc1ccccc1CN1CCC(Cc2ccccc2)CC1 ?
DRD3 agonist: -10; Giardia killer: -6; B2AR arrestin: 0%; D3 antag: -52*

What do the screens show for `CC(C)CC1Nc2ncnc(N3CCOCC3)c2N(Cc2ccccc2)C1=O` (stereo unspecified)?
DRD3 agonist: 60*!; Giardia killer: 4; B2AR arrestin: -1%; D3 antag: 1

What do the screens show for `O=C(CSc1nc2ccsc2c(=O)n1-c1ccc(Br)cc1)NCc1ccccc1`?
DRD3 agonist: 0; Giardia killer: 5

How did COc1ccc(CCNC[C@H](O)c2ccc(O)cc2)cc1OC do in these assays?
DRD3 agonist: 3

How did O=[N+]([O-])c1cc(C(F)(F)F)ccc1NC1CCN(Cc2ccccc2)CC1 do in these assays?
DRD3 agonist: -30; Giardia killer: -7; B2AR arrestin: 0%; D3 antag: -74*

Results for O=C(Nc1nnc(S(=O)(=O)N2CCCc3ccccc32)s1)c1ccccc1Cl ?
DRD3 agonist: -2

Results for CC(=O)Nc1ccn(C2OC(C(COC(C)=O)NC(=O)C(Cc3ccccc3)NC(=O)OC(C)(C)C)C(OC(C)=O)C2OC(C)=O)c(=O)n1 (stereo unspecified) ?
Giardia killer: -21

Results for CC1(Oc2cccc(F)c2)CCN(Cc2ccc(-c3ccccc3)o2)C1 (stereo unspecified) ?
DRD3 agonist: -19; D3 antag: inconclusive

Results for O=C(NN1C(=O)NC2(CCCCC2)C1=O)c1ccc(-c2ccccc2Cl)o1 ?
DRD3 agonist: -6; Giardia killer: -20; B2AR arrestin: 0%; D3 antag: -52*

Results for CN(Cc1ccccc1)C(=O)c1ncn(Cc2ccccc2)c1C(=O)N(C)Cc1ccccc1 ?
DRD3 agonist: 45*; Giardia killer: 5; B2AR arrestin: 0%; D3 antag: 47

Results for O=C(O)c1cc(O)c2c(c1)[C@@H]([C@H]1c3cc(C(=O)O)cc(O)c3C(=O)c3c(O[C@@H]4O[C@H](CO)[C@@H](O)[C@H](O)[C@H]4O)cccc31)c1cccc(OC3O[C@H](CO)[C@@H](O)[C@H](O)[C@H]3O)c1C2=O (stereo partly specified) ?
DRD3 agonist: 0; Giardia killer: -24; B2AR arrestin: 0%; D3 antag: -56*

What do the screens show for `CCOC(=O)c1ccc(NC(=O)c2cc3c(n(-c4ccc(C)cc4)c2=O)CC(C)(C)CC3=O)cc1`?
DRD3 agonist: -1

Results for Cc1ccc(C)c(NC(=O)c2nc(S(=O)(=O)Cc3ccc(F)cc3)ncc2Cl)c1 ?
DRD3 agonist: -29

How did Cc1cc(C)c(OCC(=O)Nc2ccc(NC(=O)c3ccco3)cc2)c([N+](=O)[O-])c1 do in these assays?
DRD3 agonist: -1; Giardia killer: -5; B2AR arrestin: 0%; D3 antag: -4

Results for COc1cccc(-c2noc(CCC(=O)N3CCN(c4cc(C)ccc4C)CC3)n2)c1 ?
DRD3 agonist: 23; Giardia killer: -22; B2AR arrestin: 0%; D3 antag: 60

How did CC1(C)S[C@@H]2[C@H](NC(=O)[C@H](NC(=O)N3CCN(S(C)(=O)=O)C3=O)c3ccccc3)C(=O)N2[C@H]1C(=O)O do in these assays?
DRD3 agonist: 8

How did CCOC(=O)c1c(CN2CCOCC2)oc2ccc(OC(C)=O)cc12 do in these assays?
DRD3 agonist: 1; Giardia killer: 8; B2AR arrestin: 0%; D3 antag: 2

How did COc1cc(OC)c(Nc2ncnc3onc(-c4cccc(Cl)c4)c23)cc1Cl do in these assays?
DRD3 agonist: 6

How did C=CCN(CC=C)CCOc1cc(C)ccc1[N+](=O)[O-] do in these assays?
DRD3 agonist: -11; Giardia killer: -7; B2AR arrestin: 0%; D3 antag: inconclusive

What do the screens show for `COc1ccc(Nc2nc(Nc3ccc(OC)cc3OC)nc(N3CCOCC3)n2)c(OC)c1`?
DRD3 agonist: 40*

What do the screens show for `COc1ccc(OCC(O)CN2CCc3ccccc3C2)cc1` (stereo unspecified)?
DRD3 agonist: -16; Giardia killer: -15; B2AR arrestin: 0%; D3 antag: -107*

Results for Cc1ccc(S(=O)(=O)N2CCN(c3nc(-c4ccc(CN5CCOCC5)s4)nc4ccccc34)CC2)cc1 ?
Giardia killer: -7

How did O=P(Cc1nnco1)(c1ccccc1)c1ccccc1 do in these assays?
DRD3 agonist: -6; Giardia killer: 9; B2AR arrestin: -1%; D3 antag: -63*

How did COC(=O)[C@@]1(Cc2ccc(F)cc2)[C@H]2c3cc(C(=O)N(C)C)n(Cc4nc5ccccc5[nH]4)c3C[C@H]2CN1C(=O)c1ccccc1 do in these assays?
DRD3 agonist: -66; Giardia killer: -6; B2AR arrestin: 6%; D3 antag: -68*

How did CC(C)(C)OC(=O)NCCCC[C@@H](C(=O)N1CCN(C(=O)OC(C)(C)C)CC1)n1cc(CCC(=O)O)nn1 do in these assays?
DRD3 agonist: 38*; Giardia killer: -12; B2AR arrestin: 0%; D3 antag: 12

How did CC(=O)c1ccc(-n2c(-c3cc(-c4ccco4)[nH]n3)n[nH]c2=S)cc1 do in these assays?
DRD3 agonist: -10; Giardia killer: -2; B2AR arrestin: 0%; D3 antag: -84*

Results for O=C1C=CC(=O)N1c1ccc2c(c1)C(NC(=O)C(F)(F)F)c1ccccc1-2 (stereo unspecified) ?
DRD3 agonist: -26; Giardia killer: -6; D3 antag: -62*

How did COCc1nnc(NC(=O)c2ccc(S(=O)(=O)N(C)c3ccccc3)cc2)o1 do in these assays?
DRD3 agonist: -13; Giardia killer: -17; B2AR arrestin: 0%; D3 antag: -56*

How did Cc1ccc(S(=O)(=O)c2nc(S(=O)(=O)c3ccccc3)sc2N2CCN(C)CC2)cc1 do in these assays?
DRD3 agonist: -20; Giardia killer: 9; B2AR arrestin: -1%; D3 antag: -86*

Screens: PubChem BioAssay, National Center for Advancing Translational Sciences (NCATS)
